The values below come from ChEMBL document CHEMBL1961873, “Compounds: GSK PKIS; Assays: Nanosyn kinase panel” (2012).

The structures appear in SMILES notation. “And” between values parts separate entries of the source, which are not always exact repeats. Identical values can stand only once.

Sequence of Maternal embryonic leucine zipper kinase (Homo sapiens) (Q14680 whole entry, looked up): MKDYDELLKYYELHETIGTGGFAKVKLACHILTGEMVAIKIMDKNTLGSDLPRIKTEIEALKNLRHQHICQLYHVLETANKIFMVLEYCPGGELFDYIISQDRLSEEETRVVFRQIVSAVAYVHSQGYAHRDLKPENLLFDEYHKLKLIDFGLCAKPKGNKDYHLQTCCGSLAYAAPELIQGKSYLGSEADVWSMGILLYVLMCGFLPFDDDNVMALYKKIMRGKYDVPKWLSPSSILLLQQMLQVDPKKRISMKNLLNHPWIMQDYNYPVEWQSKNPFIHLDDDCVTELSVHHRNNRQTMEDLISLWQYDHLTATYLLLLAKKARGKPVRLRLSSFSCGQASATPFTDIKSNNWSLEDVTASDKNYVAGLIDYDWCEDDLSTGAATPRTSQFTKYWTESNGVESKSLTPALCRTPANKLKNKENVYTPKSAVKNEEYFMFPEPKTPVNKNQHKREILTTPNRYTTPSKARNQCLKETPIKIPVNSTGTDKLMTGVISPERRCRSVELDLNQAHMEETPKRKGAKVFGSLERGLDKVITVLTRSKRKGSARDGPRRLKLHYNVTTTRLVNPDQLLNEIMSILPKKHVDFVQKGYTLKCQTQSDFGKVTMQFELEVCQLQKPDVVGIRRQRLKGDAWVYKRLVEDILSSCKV

The first assay addresses T1, MAP/microtubule affinity-regulating kinase 4 (Homo sapiens) (UniProt Q96L34).
T1 sequence (whole entry): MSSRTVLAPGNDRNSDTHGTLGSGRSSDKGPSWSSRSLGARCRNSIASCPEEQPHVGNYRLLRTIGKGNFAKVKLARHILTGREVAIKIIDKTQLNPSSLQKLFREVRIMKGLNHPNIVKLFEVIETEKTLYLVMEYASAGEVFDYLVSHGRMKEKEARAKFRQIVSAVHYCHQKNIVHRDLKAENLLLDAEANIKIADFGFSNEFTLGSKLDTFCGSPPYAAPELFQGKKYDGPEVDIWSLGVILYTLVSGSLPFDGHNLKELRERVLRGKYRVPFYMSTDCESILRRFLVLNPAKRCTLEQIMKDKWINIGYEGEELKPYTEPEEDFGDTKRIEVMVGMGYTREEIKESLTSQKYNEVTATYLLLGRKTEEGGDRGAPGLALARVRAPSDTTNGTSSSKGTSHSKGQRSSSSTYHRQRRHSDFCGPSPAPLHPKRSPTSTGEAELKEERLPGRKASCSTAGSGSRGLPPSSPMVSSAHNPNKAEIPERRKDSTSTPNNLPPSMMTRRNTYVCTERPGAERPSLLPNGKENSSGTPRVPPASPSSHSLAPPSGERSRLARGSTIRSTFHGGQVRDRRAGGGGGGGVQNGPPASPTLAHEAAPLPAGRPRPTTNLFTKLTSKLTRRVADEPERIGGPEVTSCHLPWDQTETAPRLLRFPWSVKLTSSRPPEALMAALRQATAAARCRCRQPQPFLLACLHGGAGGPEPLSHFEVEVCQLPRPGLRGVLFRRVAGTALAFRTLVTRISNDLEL
To be noted: at 1 µM.
Take `O=C(Nc1n[nH]c2nnc(-c3cccnc3)cc12)C1CC1`: the inhibition stood at 0.56%.
Still for that read-out and setting: the same measure for `COC(=O)Nc1nc2ccc(Oc3ccc(NC(=O)Nc4cc(C(F)(F)F)ccc4F)cc3)cc2s1`: 0.37%; for `NC(=O)c1ccc2c(-c3ccnc(NCCCO)n3)c(-c3ccc(F)cc3)nn2c1`: 2.67%.
For `NS(=O)(=O)c1ccc(N/N=C2\C(=O)Nc3ccc(C(=O)NCc4ccncc4)cc32)cc1`, the inhibition is 33.7%.
The same measure, in the same setting: the same measure for `CNC(=O)c1ncccc1Nc1nc(Nc2cc3c(cc2OC)CCCN3C(=O)CN(C)C)nc2[nH]ccc12`: 4.01%; for `COc1ccccc1-c1cc(/C=C2\C(=O)Nc3ncc(Br)cc32)cc(Br)c1O`: 5.18%; for `CN(C)CCNC(=O)Nc1ccc(N(C)c2ccnc(Nc3ccc(CS(C)(=O)=O)cc3)n2)cc1`: 8.9%.
Regarding `CS(=O)(=O)CCNCc1ccc(-c2ccc3ncnc(Nc4ccc(OCc5ccccc5)cc4)c3c2)o1`, the inhibition came out at 1.3%.
Same read-out and setting: the same measure for `COC(=O)Nc1nc2cc(Oc3ccc(NC(=O)Nc4ccccc4)cc3)ccc2[nH]1`: 0.89%; for `O=C(O[C@H]1CN[C@H](C#Cc2cc3ncnc(Nc4ccc(OCc5cccc(F)c5)c(Cl)c4)c3s2)C1)N1CCOCC1`: 0.94%; for `CCCNc1cccc(-n2ncc3c(N/N=C/c4ccncc4)ncnc32)c1`: 9.44%.
Take `CC1=C(C(=O)Nc2ccc3[nH]nc(C)c3c2)C(c2ccc(C(F)(F)F)cc2)CC(=O)N1` (stereo unspecified): the inhibition came to 3.18%.
As to `CN1CCC(C(=O)Nc2n[nH]c3nc(-c4ccc(O)cc4)c(Br)cc23)CC1`, the inhibition is 4.18% and 0.65%.
As to `Cc1cc(O)cc(C)c1/C=C/c1cncc(C(=O)OC(C)(C)C)c1`, the inhibition worked out at 0.19%.
For the molecule `CN1CCN(Cc2ccc(-c3cc4ncnc(Nc5ccc(OCc6cccc(F)c6)c(Cl)c5)c4s3)o2)CC1`, the inhibition is 3.52% and 3.32%.

The next assay concerns the target Maternal embryonic leucine zipper kinase (Homo sapiens) (UniProt Q14680). To be noted: at 0.1 µM.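 Note: reported figure is the mean percent inhibition of MELK.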
Regarding `FC(F)(F)CNc1nccc(-c2cnn3ncccc23)n1`, the inhibition was 5.66%.
Take `CCOc1ccc2c(-c3ccnc(Nc4cc(OC)cc(C(F)(F)F)c4)n3)cnn2n1`: the inhibition worked out at 3.83%.
Consider `CCS(=O)(=O)c1ccc(OC)c(Nc2ncc(-c3cccc(C(C)=O)c3)o2)c1`, for which the inhibition is 2.17%.
On to `CS(=O)(=O)CCNCc1ccoc1-c1ccc2ncnc(Nc3ccc(OCc4ccccc4)cc3)c2c1`, for which the inhibition is -0.71%.
For `NS(=O)(=O)c1cccc(N/C=C2\C(=O)Nc3ccccc32)c1`, the inhibition stood at 5.46%.
In the case of `CCn1c(-c2nonc2N)nc2cncc(C(=O)NCCNC)c21`, the inhibition came to 15.2%.
The same measure, in the same setting: the same measure for `CS(=O)(=O)CCNCc1ccc(-c2ccc3ncnc(Nc4ccc(OCc5cccc(C(F)(F)F)c5)cc4)c3c2)o1`: 3.5%; for `COc1cc(N2CCN(C(C)C)CC2)ccc1Nc1nc(Nc2cccc(F)c2C(=O)O)c2cc[nH]c2n1`: 2.86%.
For `O=C(O[C@H]1CN[C@H](C#Cc2cc3ncnc(Nc4ccc5c(cnn5Cc5ccccc5)c4)c3s2)C1)N1CCOCC1`, the inhibition was -2.54%.
For `CS(=O)(=O)Nc1ccc(-c2cc(-c3ccccc3)cc(C(N)=O)c2N)cc1`, the inhibition was 3.07%.
Still for that read-out and setting: the same measure for `CCS(=O)(=O)c1ccc(OC)c(Nc2ncc(-c3cccc(F)c3)o2)c1`: 7%; for `O=C1Nc2ccccc2/C1=C1\CCc2cc(O)ccc21`: 11.1%.
Consider `Cc1ccc(-c2cc3c(NC(=O)C4CC4)ncnc3o2)cc1`, for which the inhibition amounted to 2.47%.
On to `CS(=O)(=O)Nc1ccc(-c2ccc3c(NC(=O)C4CC4)n[nH]c3c2)cc1`, for which the inhibition was determined as 2.17%.
Still for that read-out and setting: the same measure for `Cn1c(-c2nonc2N)nc2cnccc21`: 7.95%.
On the same count and under the same terms, the result for `COc1cccc(-n2ncc3c(N/N=C/c4ccc(C(=O)NCCN(C)C)cc4)ncnc32)c1` reads 2.38%.
The same measure, in the same setting: the result for `O=C(Nc1n[nH]c2nnc(-c3cccnc3)cc12)C1CC1` reads -0.51%; that for `COC(=O)Nc1nc2ccc(Oc3ccc(NC(=O)Nc4cc(C(F)(F)F)ccc4F)cc3)cc2s1`, 1.63%; that for `NC(=O)c1ccc2c(-c3ccnc(NCCCO)n3)c(-c3ccc(F)cc3)nn2c1`, 6.11%.
`NS(=O)(=O)c1ccc(N/N=C2\C(=O)Nc3ccc(C(=O)NCc4ccncc4)cc32)cc1`: the inhibition was 49.6%.
Consider `CNC(=O)c1ncccc1Nc1nc(Nc2cc3c(cc2OC)CCCN3C(=O)CN(C)C)nc2[nH]ccc12`, for which the inhibition was 3.77%.
Same read-out and setting: the same measure for `COc1ccccc1-c1cc(/C=C2\C(=O)Nc3ncc(Br)cc32)cc(Br)c1O`: 4.33%; for `CN(C)CCNC(=O)Nc1ccc(N(C)c2ccnc(Nc3ccc(CS(C)(=O)=O)cc3)n2)cc1`: 4.26%.
Take `CS(=O)(=O)CCNCc1ccc(-c2ccc3ncnc(Nc4ccc(OCc5ccccc5)cc4)c3c2)o1`: the inhibition was 6.32%.
On the same count and under the same terms, the same measure for `COC(=O)Nc1nc2cc(Oc3ccc(NC(=O)Nc4ccccc4)cc3)ccc2[nH]1`: 0.33%; for `O=C(O[C@H]1CN[C@H](C#Cc2cc3ncnc(Nc4ccc(OCc5cccc(F)c5)c(Cl)c4)c3s2)C1)N1CCOCC1`: 3.76%.

The inhibition is the drop in the measured response relative to a control, in per cent.
